An excerpt weighted towards active compounds, which were near 7% of everything screened.
KLK7 zymogen act = proKLK7 zymogen activators, primary screen, biochemical, fluorescence intensity; Kallikrein-7 (Homo sapiens), P49862; purified proKLK7, EDANS-DABCYL substrate fluorescence; 100% is mature enzyme control, 0% vehicle; activation, % at 7 µM; 370,000 compounds, 0.9% hits; AID 652039, 2013;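 active means activation above the mean of all tested compounds plus 3 SD, computed per campaign excluding outliers beyond control limits, cut at about 13% in these data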
NR3A LBD binder = binders of NR3A ligand-binding domain, primary screen, biophysical, differential scanning fluorimetry, uHTS | 340,000 compounds, 2.5% hits | Tm shift relative to glycine control, % at 25 µM | Glutamate receptor ionotropic, NMDA 3A (GRIN3A) ligand-binding domain | NR3A LBD differential scanning fluorimetry, Tm shift; 0% = protein alone, 100% = glycine-bound protein;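 active means melting temperature shift of at least 10% of the positive control shift, at one fixed dose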
ADAM10 inh = human ADAM10 inhibitors, primary screen, biochemical, QFRET, HTS; Disintegrin and metalloproteinase domain-containing protein 10 (Homo sapiens), O14672; recombinant ADAM10, EDANS/DABCYL FRET peptide cleavage, 3 h; 370,000 compounds, 0.62% hits; inhibition, % at 7 µM;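 active means inhibition above a per-campaign cutoff equal to the mean of compounds falling between control-based bounds plus 3 SD, cut at about 20% in these data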;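 further: 0% = DMSO wells while the 100% control is not disclosed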
rCAG binder = binders of r(CAG) RNA repeats, primary screen, biochemical, fluorescence; r(CAG) RNA repeat, TO-PRO-1 dye displacement fluorescence; inhibition, % at 3 µM; 370,000 compounds, 1.3% hits; AID 651821, 2012;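 active means inhibition above the plate cutoff, the mean of all test compounds on that plate plus 3 SD, cut at about 35% in these data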;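 further: 0% = DMSO alone and 100% = 100 µM mitoxantrone as full dye displacement; higher means more dye released from RNA so lower well fluorescence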
AHR activator = AHR activators, primary screen, cell-based, luminescence, luciferase reporter, human; AHR-responsive luciferase reporter cells; activation, % at 5 µM; 320,000 compounds, 2.5% hits; AID 2796, 2010; Aryl hydrocarbon receptor (Homo sapiens), P35869; in the data active means activation above about 47%;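 further: 0% = vehicle wells and 100% = reference agonist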
ADAM17 inh = ADAM17 inhibitors, primary screen, biochemical, QFRET | Disintegrin and metalloproteinase domain-containing protein 17 (Homo sapiens), P78536 | recombinant ADAM17, EDANS/DABCYL FRET peptide cleavage | inhibition, % at 6.95 µM | 370,000 compounds, 0.83% hits | AID 720648, 2013;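 active means inhibition above the mean of compounds lying between control limits plus 3 SD, set per campaign, cut at about 8.5% in these data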;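 further: 0% = DMSO-only wells as the low control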
Target sequence (P78536 215-824 limits assumed): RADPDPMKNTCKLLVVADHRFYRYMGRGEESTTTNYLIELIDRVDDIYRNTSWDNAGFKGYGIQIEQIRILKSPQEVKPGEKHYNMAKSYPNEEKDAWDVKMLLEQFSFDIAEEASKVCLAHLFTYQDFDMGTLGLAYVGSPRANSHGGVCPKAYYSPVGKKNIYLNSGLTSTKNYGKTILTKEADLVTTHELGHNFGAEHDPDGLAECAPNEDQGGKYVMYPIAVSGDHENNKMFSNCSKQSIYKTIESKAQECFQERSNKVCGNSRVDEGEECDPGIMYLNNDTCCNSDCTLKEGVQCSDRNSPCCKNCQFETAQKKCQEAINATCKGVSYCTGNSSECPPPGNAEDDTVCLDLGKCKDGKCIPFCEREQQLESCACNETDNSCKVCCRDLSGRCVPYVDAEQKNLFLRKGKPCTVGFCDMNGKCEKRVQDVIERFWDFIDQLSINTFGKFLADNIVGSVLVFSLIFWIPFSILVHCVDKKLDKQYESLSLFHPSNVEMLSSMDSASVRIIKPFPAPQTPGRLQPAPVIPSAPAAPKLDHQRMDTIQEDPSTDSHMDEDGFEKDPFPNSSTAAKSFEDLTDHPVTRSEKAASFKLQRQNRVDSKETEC
ADAM10 confirm = human ADAM10 inhibitors, confirmation, biochemical, QFRET, triplicate | shares compounds with ADAM10 inh | ADAM10 QFRET peptide cleavage, EDANS fluorescence | inhibition, % at 6.95 µM | 2,100 compounds, 1% hits | AID 743208, 2013;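 active means inhibition above about 20% chosen separately for each screening run, limit read from the data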;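 further: 0% = DMSO wells and 100% = marimastat wells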
ADAM17 ctr = ADAM17 inhibitors, counter-screen for ADAM10 exosite inhibitor project, biochemical, QFRET, high throughput | inhibition, % at 6.95 µM | 2,100 compounds, 0.5% hits | shares compounds with ADAM10 inh | ADAM17 QFRET peptide cleavage, EDANS fluorescence;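 active means mean triplicate inhibition above the solvent-only control wells' mean plus 3 SD, cut at about 12% in these data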;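 further: 0% = DMSO wells and 100% = marimastat wells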
* hit, by the source's call; nt = no result shown.

SMILES	KLK7 zymogen act	NR3A LBD binder	ADAM10 inh	rCAG binder	AHR activator	ADAM17 inh	ADAM10 confirm	ADAM17 ctr
CC1(C)CC2CC(C)(CN2C(=O)c2cc(-c3ccc(O)cc3)on2)C1 (centres undefined)	0	-7	22*	5	-2	7	4	0
Cc1[nH]c2ccccc2c1CC(=O)Nc1ccc(Nc2cccnc2)c(-c2ccc(C(C)(C)C)cc2)c1	0	nt	2	19	nt	4	nt	nt
COc1ccc(S(=O)(=O)NC(=O)C2(C)CCN2C(=O)Cc2ccccc2Cl)cc1 (centres undefined)	1	nt	86*	4	nt	-1	0	0
COC(=O)C1=C(C)N(Cc2cccc(C(F)(F)F)c2)C(=NCc2ccccc2C(F)(F)F)NC1c1ccc(Cl)cc1 (centres undefined)	0	nt	2	3	nt	8	nt	nt
O=C(Cc1nnc(NC(=O)c2ccccc2)s1)N/N=C/c1ccc(O)cc1	-1	-2	-25	13	16	-10	nt	nt
NNc1nc(-c2ccccc2)nc(-c2ccccc2)c1Br	-1	2	21*	6	6	7	3	1
OC(c1ccccc1)(c1nc(/C=C/c2ccccc2)cs1)C(F)(F)F (centres undefined)	0	nt	21*	3	nt	7	8	3
CCOC(=O)N1CCN(C(=O)C[C@H]2C[C@@]3(C(=O)OC)C(=C[C@H](C4CCCC4)O[C@@H]3C)N(Cc3cccc4ccccc34)C2=O)CC1	0	nt	24*	8	nt	8	8	2
C#Cc1ccc([C@@H]2C=C(C(=O)N3CCN(Cc4ccccc4)CC3)O[C@H](OCC)[C@H]2CCCO)cc1	0	-1	24*	-4	9	4	3	1
CC(C)N1C(=O)C(Cc2nc3ccccc3c(=O)n2-c2ccccc2)c2ccccc21 (centres undefined)	0	-6	86*	-7	2	2	3	1
COC(=O)C[C@@H]1CC[C@H]2[C@H](COc3ccc(NC(=O)Nc4cccc(C#N)c4)cc3C(=O)N2C)O1	0	nt	1	3	nt	1	nt	nt
Oc1ccc(C[C@H]2CNC(=S)N2C[C@H]2CCCN2C[C@H](Cc2ccccc2)N2C[C@H](Cc3ccc(O)cc3)N(CCc3ccccc3)C2=S)cc1	0	nt	28*	18	nt	7	12	4
Cc1ccc(OC(=O)N(C)C[C@H]2OCc3cn(nn3)CCCC(=O)N([C@@H](C)CO)C[C@@H]2C)cc1	-1	nt	-11	0	nt	-7	nt	nt
COc1ccc(/C=C/C(=O)NC(=S)Nc2ccccc2)cc1OC	-1	3	-2	1	0	-9	nt	nt
COc1cccc(/C=C2\CC3(OC(=O)c4cccc(F)c4)CCCN2C3)c1 (centres undefined)	0	nt	-4	3	nt	3	nt	nt
Cc1cc(C)nc(Nc2nc(C(N)Cc3ccccc3)cs2)n1 (centres undefined)	0	nt	-4	12	nt	1	nt	nt
CC(C)(C)c1ccc(S(=O)(=O)NCC2CCN(C(=O)C(=O)c3cccs3)CC2)cc1	1	nt	1	3	nt	-1	nt	nt
COC(=O)[C@]12C[C@H](CC(=O)NCCCCc3ccccc3)C(=O)N(Cc3ccc4c(c3)OCO4)C1=C[C@H](C(C)C)O[C@@H]2C1CC1	0	nt	21*	6	nt	6	6	3
CSCC[C@H](NC(=O)OC(C)(C)C)c1nnc(SCc2cccc(F)c2)o1	-1	3	20*	-5	10	1	1	0
CC(Sc1ccccc1F)C(=O)Nc1ccc2c(c1)OCCO2 (centres undefined)	-1	2	-2	1	2	-6	nt	nt
CCOC(=O)c1ccc(S(=O)(=O)NC2CCC(C)CC2)cc1 (centres undefined)	0	-1	1	0	1	2	nt	nt
CC(=O)Nc1ccc(-c2ccnc3c2CC(C(=O)NCC2CCOCC2)O3)cc1 (centres undefined)	0	nt	-2	-1	nt	-7	nt	nt
Cc1nn(CCCC(=O)Nc2cc(Oc3ccc(F)cc3)cc([N+](=O)[O-])c2)c(C)c1[N+](=O)[O-]	0	1	26*	8	-2	6	5	2
O=C(CSc1nc2ccc(NC(=O)c3ccccc3C(=O)O)cc2s1)Nc1c(Cl)cccc1Cl	-1	-3	20*	9	4	4	0	1
O=C(Nc1ccccc1)OCCN1C(=O)CCC12CCC(c1ccccc1)CC2 (centres undefined)	0	nt	0	2	nt	-1	nt	nt
SMILES	KLK7 zymogen act	NR3A LBD binder	ADAM10 inh	rCAG binder	AHR activator	ADAM17 inh	ADAM10 confirm	ADAM17 ctr
FC(F)C(F)(F)C(F)(F)C(F)(F)c1cc(-c2ccccc2)n[nH]1	0	-7	23*	-8	11	6	-1	1
CCO[C@@H]1OC(C(=O)NCc2nc3ccccc3[nH]2)=C[C@H](c2csc3ccccc23)[C@H]1CCCO	0	-7	20*	1	13	3	4	2
Cc1sc2ncnc(N3CCC(C(=O)NNC(=O)COc4ccc(Cl)cc4)CC3)c2c1C	0	-6	21*	7	nt	2	1	0
CCN(Cc1ccc(O)cc1)CC1CCCN(CCc2cccc(F)c2)C1 (centres undefined)	1	0	0	3	0	-2	nt	nt
Cc1sc2ncnc(N3CCC(C(=O)NNC(=O)COc4ccccc4F)CC3)c2c1C	0	2	2	1	4	2	nt	nt
COc1cccc(NC(=O)N(C)C[C@H]2OCc3ccccc3-c3c(n(C)c4ccccc34)C(=O)N([C@H](C)CO)C[C@H]2C)c1	1	nt	-2	9	nt	3	nt	nt
COc1ccc2c(c1)[C@H]1[C@H](CO2)[C@H](c2ccccc2)[C@]2(C)C(=O)Nc3ccc(C)cc3C(=O)N12	-2	3	28*	-2	-1	0	10	3
Cc1cccc(CCNC(=O)CCc2nc(-c3ccccc3F)no2)c1	1	1	20*	-4	20	4	1	1
COc1ccc(NS(=O)(=O)c2ccc(-c3ccccn3)s2)cc1	0	2	22*	3	1	5	0	0

Source: PubChem
